# Several values for one entry are separate records, joined by “and”; a condition that tells them apart may be missing. Equal entries are not always repeated. A number with no mark means an inactive call. Inconclusive results are not listed. Activity calls are given as the source filed them. Calls come from the whole dose curve; as a rule, active = well fitted curve in the direction sought with a large enough effect; inconclusive = small, poorly fitted or top-dose-only effect, or another doubt; inactive = no such curve, though single readings can be large; an effect the other way counts as inactive or inconclusive.
# Assays:
# [1] = target: Cytochrome P450 3A4 (Homo sapiens) (UniProt P08684); experiment: qHTS Assay for Inhibitors and Substrates of Cytochrome P450 3A4 (AID 884); note: potency is the fitted concentration of half-maximal effect; nearly all actives have a fitted effect of over 50% in size
# Procedure, shortened: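 Luminescent readout of luciferin produced by CYP3A4 (20 nM) dealkylation of Luciferin-PPXE, 25 uM (its KM). NADPH-driven reaction ran 60 min at RT after 10 min compound preincubation; data scaled to 57 uM ketoconazole as 100% inhibition.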
# [2] = target: Cytochrome P450 3A4 (Homo sapiens) (UniProt P08684); experiment: qHTS Assay for Activators of Cytochrome P450 3A4 (AID 885); note: nearly all actives have a fitted effect of over 65% in size
# Procedure, shortened: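 Luminescent readout of luciferin formed from 25 uM Luciferin-PPXE (KM level) by 20 nM CYP3A4 in 200 mM KPO4, with 60 min NADPH-driven reaction at room temperature after 10 min compound exposure. Ketoconazole (57 uM) defined 100% inhibition.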
# Chain of Cytochrome P450 3A4 (Homo sapiens) (P08684 whole entry, looked up): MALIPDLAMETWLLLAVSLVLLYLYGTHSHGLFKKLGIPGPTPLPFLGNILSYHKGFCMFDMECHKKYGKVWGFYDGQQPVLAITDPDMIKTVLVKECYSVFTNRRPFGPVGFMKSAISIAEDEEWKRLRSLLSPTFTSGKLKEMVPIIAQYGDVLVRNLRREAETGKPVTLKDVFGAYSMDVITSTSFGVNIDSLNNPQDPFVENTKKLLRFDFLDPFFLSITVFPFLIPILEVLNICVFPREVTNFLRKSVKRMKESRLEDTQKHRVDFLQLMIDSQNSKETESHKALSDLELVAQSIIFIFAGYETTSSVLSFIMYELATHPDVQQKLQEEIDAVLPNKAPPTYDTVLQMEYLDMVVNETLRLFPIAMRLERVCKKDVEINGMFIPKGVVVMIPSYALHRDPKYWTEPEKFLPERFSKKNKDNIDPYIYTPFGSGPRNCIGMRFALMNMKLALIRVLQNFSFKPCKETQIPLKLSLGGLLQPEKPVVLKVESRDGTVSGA
SMILES,Potency [1],Potency [2],"activity change, positive = activation [2]"
CN1C[C@@H]2C(c3ccc(Cl)nc3)C3(c4cccnc4)CC2(C3)[C@H]1c1ccccc1 (stereo partly drawn),7.94 µM (active),inactive,
COC(=O)c1ccc(C23CC4(C2)[C@H](CN(Cc2cccnc2)[C@@H]4c2ccccc2)C3c2ccccc2)cc1 (stereo partly drawn),3.98 µM (active),inactive,
CCOC(=O)N/N=C1/C[C@@H](O)[C@@H](O)[C@@H]2[C@@H]3C(=O)N(Cc4ccc5c(c4)OCO5)C(=O)[C@H]3CC[C@@H]12,3.98 µM (active),,-82.5% [at 11.4 µM]
CCC1=C(OC(=O)N(CC)CC)N2C(=O)OC(=NCCc3c[nH]c4ccccc34)[C@]2(C)[C@H]2C1=CC[C@H]1C(=O)NC(=O)[C@H]12,2.51 µM (active),inactive,
CCN1C(=O)[C@@H]2[C@H](C1=O)[C@@H]1C[C@H]3C(=O)N(CC)C(=O)[C@H]3[C@@H]3C1=C(C(=O)N1C(=O)O/C(=N\CC4CC4)[C@]31C)[C@@H]2C,15.8 µM (active),inactive,
CCC1=C2CC[C@H]3C(=O)N(c4ccccc4)C(=O)[C@H]3[C@H]2[C@@]2(Cc3ccccc3)C(=NCCc3c[nH]c4ccccc34)OC(=O)N2C1=O,1.26 µM (active),inactive,
CCC1=C(OC(=O)N(CC)CC)N2C(=O)OC(=NCCc3c[nH]c4ccccc34)[C@]2(C)[C@H]2C1=CC[C@H]1C(=O)N(C)C(=O)[C@H]12,1.26 µM (active),inactive,
C/C(CCC(=O)OC[C@@H]1O[C@H](C#Cc2ccccc2)C=C[C@@H]1Oc1ccc(C)cc1)=N/OC[C@@H](O)[C@H]1O[C@H]2OC(C)(C)O[C@H]2[C@@H]1O,3.98 µM (active),,-117% [at 11.4 µM]
CCC1=C(OC(=O)N(CC)CC)N2C(=O)OC(=NCC(=O)OC)[C@]2(Cc2ccccc2)[C@H]2C1=CC[C@H]1C(=O)N(C)C(=O)[C@H]12,10 µM (active),inactive,
CNC1=C(Br)C(=O)c2ccncc2C1=O,1.26 µM (active),inactive,
COC(=O)[C@H]1C[C@@H]2CC[C@@H](O)C[C@@H]2N1Cc1c(F)cccc1Cl,12.6 µM (active),inactive,
CCC1=C(OC(=O)N(CC)CC)N2C(=O)OC(=NCC3CC3)[C@]2(Cc2ccccc2)[C@H]2C1=CC[C@H]1C(=O)N(C)C(=O)[C@H]12,3.98 µM (active),inactive,
CCCNC(=O)OC[C@@H]1O[C@H](c2ccccc2)C=C[C@@H]1Oc1ccc(OC)cc1,3.98 µM (active),,-82.9% [at 11.4 µM]
CCC1=C2CC[C@H]3C(=O)N(c4ccccc4)C(=O)[C@H]3[C@H]2[C@@]2(C)C(=NCC(=O)OC)OC(=O)N2C1=O,15.8 µM (active),inactive,
COC(=O)C/C=C\[C@@H](C)[C@@H](/C=N\O[C@@H](C)c1cn([C@H](CO)Cc2ccccc2)nn1)NS(=O)(=O)c1ccc(C)cc1,3.98 µM (active) and 2 µM (active),,-101% [at 11.4 µM] and -92.7% [at 11.4 µM]
CCC1=C(OC(=O)N(CC)CC)N2C(=O)OC(=NCC3CC3)[C@]2(C)[C@H]2C1=CC[C@H]1C(=O)N(CC(=O)OC)C(=O)[C@H]12,7.94 µM (active),inactive,
COC(=O)C/C=C\[C@@H](C)[C@@H](/C=N\O[C@@H](C)c1cn([C@H]2COC[C@H]2O)nn1)NS(=O)(=O)c1ccc(C)cc1,3.98 µM (active),,-71.6% [at 11.4 µM]
COC(=O)c1cccc(C23CC4(C2)[C@H](CN(Cc2cccnc2)[C@@H]4c2ccccc2)C3c2ccc(C(F)(F)F)cc2)c1 (stereo partly drawn),2.51 µM (active),inactive,
CC1(C)CC(=O)c2c(oc3cc4c(cc23)OCO4)C1,3.98 µM (active),inactive,
CCC1=C(OC(=O)N(CC)CC)N2C(=O)OC(=NCC(=O)OC)[C@]2(C)[C@H]2C1=CC[C@H]1C(=O)N(CC(=O)OC)C(=O)[C@H]12,10 µM (active),inactive,
COC(=O)[C@@H]1C[C@@]2(O)[C@@H](O)[C@@H](O)[C@@H](O)C[C@H]2N1CC(c1ccccc1)c1ccccc1,3.16 µM (active),inactive,
C/C(CCN1CCc2nc(-c3ccccc3)c(-c3ccccc3)cc2C1)=N\OC[C@@H](O)COCc1ccco1,3.16 µM (active),,-86.5% [at 11.4 µM]
CCCNC(=O)OC[C@@H]1O[C@H](CCO/N=C\C[C@H]2C=C[C@H](OC(C)=O)[C@@H](COC(C)=O)O2)C=C[C@@H]1Oc1ccc(OC)cc1,3.98 µM (active),,-95.4% [at 11.4 µM]
CCC1=C2CC[C@H]3C(=O)N(C)C(=O)[C@H]3[C@H]2[C@@]2(Cc3ccccc3)C(=NCCOC)OC(=O)N2C1=O,10 µM (active),inactive,
CCC1=C(OC(=O)N(CC)CC)N2C(=O)OC(=NCc3ccccc3)[C@]2(C)[C@H]2C1=CC[C@H]1C(=O)N(c3ccccc3)C(=O)[C@H]12,2.51 µM (active),inactive,

SMILES,Potency [1],Potency [2],"activity change, positive = activation [2]"
CCC1=C(OC(=O)N(CC)CC)N2C(=O)OC(=NCCc3c[nH]c4ccccc34)[C@]2(C)[C@H]2C1=CC[C@H]1C(=O)N(CC)C(=O)[C@H]12,1.26 µM (active),inactive,
Cc1ccc(CC(Cc2nc3ccccc3[nH]2)c2nc3ccccc3[nH]2)cc1 (stereo not drawn),1.26 µM (active),inactive,
Cc1ccc(S(=O)(=O)N[C@@H]2COC(=O)C/C=C\[C@H](C)COC(=O)N[C@@H](C)C(=O)C/C=C\[C@H]2C)cc1,3.16 µM (active),,-86.3% [at 11.4 µM]
CCC1=C(OC(=O)N(CC)CC)N2C(=O)OC(=NCC3CC3)[C@]2(C)[C@H]2C1=CC[C@H]1C(=O)N(CC)C(=O)[C@H]12,3.98 µM (active),inactive,
CCC1=C(OC(=O)N(CC)CC)N2C(=O)OC(=NCC(=O)OC)[C@]2(C)[C@H]2C1=CC[C@H]1C(=O)NC(=O)[C@H]12,12.6 µM (active),inactive,
COC(=O)[C@@H]1C[C@@]2(O)[C@@H](O)[C@@H](O)[C@@H](O)C[C@H]2N1Cc1ccc(C(C)(C)C)cc1,12.6 µM (active),inactive,
C/C(CCC(=O)OC[C@@H]1O[C@H](C#Cc2ccccc2)C=C[C@@H]1Oc1ccc(C)cc1)=N/O[C@@H](C)CN1CCCCc2nc(C)c(C)cc21,3.16 µM (active),,-94.6% [at 11.4 µM]
COc1c(O)c(O)cc2c1oc1c3cc(C)ccc3oc(=O)c21,25.1 µM (active),inactive,
CCC1=C2CC[C@H]3C(=O)N(CC(=O)OC)C(=O)[C@H]3[C@H]2[C@@]2(Cc3ccccc3)C(=NCCc3c[nH]c4ccccc34)OC(=O)N2C1=O,1.26 µM (active),inactive,
CO[C@H]1COC(=O)[C@H](C)NC(=O)C/C=C\[C@@H](C)[C@@H](NS(=O)(=O)c2ccc(C)cc2)COC(=O)C/C=C\[C@@H]1C,3.98 µM (active),,-80.3% [at 11.4 µM]
CCC1=C2CC[C@H]3C(=O)N(c4ccccc4)C(=O)[C@H]3[C@H]2[C@@]2(Cc3ccccc3)C(=O)N(CC(=O)OC)C(=O)N2C1=O,3.98 µM (active),inactive,
CCC1=C2CC[C@H]3C(=O)N(c4ccccc4)C(=O)[C@H]3[C@H]2[C@@]2(Cc3ccccc3)C(=NCc3ccccc3)OC(=O)N2C1=O,5.01 µM (active),inactive,
C#CCCCO/N=C1/C[C@@H](O)[C@@H](O)[C@@H]2[C@H]3C(=O)N(c4ccc(F)cc4F)C(=O)[C@@H]3CC[C@@H]12,3.16 µM (active),,-61.6% [at 11.4 µM]
COC(=O)[C@@H]1C[C@@H]2CC[C@@H](O)C[C@@H]2N1Cc1ccc(Cl)cc1,15.8 µM (active),inactive,
Clc1ccc(C2[C@H]3CN(Cc4cccnc4)[C@H](c4ccccc4)C34CC2(c2cccnc2)C4)cn1 (stereo partly drawn),2.51 µM (active),inactive,
CCC1=C(OC(=O)N(CC)CC)N2C(=O)OC(=NCC3CC3)[C@]2(C)[C@H]2C1=CC[C@H]1C(=O)N(c3ccccc3)C(=O)[C@H]12,3.16 µM (active),inactive,
CCC1=C(OC(=O)N(CC)CC)N2C(=O)OC(=NCCc3c[nH]c4ccccc34)[C@]2(Cc2ccccc2)[C@H]2C1=CC[C@H]1C(=O)N(c3ccccc3)C(=O)[C@H]12,6.31 µM (active),inactive,
CCC1=C(OC(=O)N(CC)CC)N2C(=O)OC(=NCCOC)[C@]2(Cc2ccccc2)[C@H]2C1=CC[C@H]1C(=O)N(CC)C(=O)[C@H]12,5.01 µM (active),inactive,
CCC1=C(OC(=O)N(CC)CC)N2C(=O)OC(=NCC3CC3)[C@]2(C)[C@H]2C1=CC[C@H]1C(=O)NC(=O)[C@H]12,10 µM (active),inactive,
O=C1[C@H]2[C@H]3[C@H](O)[C@H](O)C/C(=N/OC[C@@H](O)COCc4ccco4)[C@@H]3CC[C@@H]2C(=O)N1Cc1ccc2c(c1)OCO2,3.16 µM (active),,-99.9% [at 11.4 µM]
CCCOc1ccc(Br)cc1-c1cc(-c2ccc(Cl)cc2)[nH]c1-c1ccncc1,1.26 µM (active),inactive,
CCCNC(=O)OC[C@@H]1O[C@H](CCO/N=C(\C)CCC(=O)OC[C@@H]2O[C@H](c3ccccc3)C=C[C@@H]2Oc2ccc(OC)cc2)C=C[C@@H]1Oc1ccc(OC)cc1,5.01 µM (active),,-87% [at 11.4 µM]
CCc1cc2c(nc1CC)CCN(CC/C(C)=N/O[C@@H](C)c1cc(-c3c(C)cc(C)cc3C)no1)C2,3.98 µM (active),,-69% [at 11.4 µM]
CCC1=C(OC(=O)N(CC)CC)N2C(=O)OC(=NCC3CC3)[C@]2(Cc2ccccc2)[C@H]2C1=CC[C@H]1C(=O)N(CC(=O)OC)C(=O)[C@H]12,2 µM (active),inactive,

# — PubChem BioAssay (NCATS)
